PubChem BioAssay (Tox21)
Results filed as inconclusive are left out. Where a call stands in place of a potency, no number is given. Calls of active or inactive are those of the source. The call rests on the fitted dose curve.

Target: 5-hydroxytryptamine receptor 2A (Homo sapiens) (UniProt P28223)
Test: 5-hydroxytryptamine receptor 2A (HTR2A) small molecule agonists, cell-based qHTS assay (AID 1963587); further: nearly all actives have a fitted effect of over 30% in size
How it was run: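 HTR2A-CHO cells, plated 18 h at 37 C/5% CO2, dye-loaded 1 h at 37 C; compounds in DMSO added by pin tool (agonist mode). Intracellular calcium flux read as kinetic fluorescence on FDSS over 2 min at 1 s intervals.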

5-hydroxytryptamine receptor 2A (Homo sapiens), sequence (P28223 whole entry, looked up): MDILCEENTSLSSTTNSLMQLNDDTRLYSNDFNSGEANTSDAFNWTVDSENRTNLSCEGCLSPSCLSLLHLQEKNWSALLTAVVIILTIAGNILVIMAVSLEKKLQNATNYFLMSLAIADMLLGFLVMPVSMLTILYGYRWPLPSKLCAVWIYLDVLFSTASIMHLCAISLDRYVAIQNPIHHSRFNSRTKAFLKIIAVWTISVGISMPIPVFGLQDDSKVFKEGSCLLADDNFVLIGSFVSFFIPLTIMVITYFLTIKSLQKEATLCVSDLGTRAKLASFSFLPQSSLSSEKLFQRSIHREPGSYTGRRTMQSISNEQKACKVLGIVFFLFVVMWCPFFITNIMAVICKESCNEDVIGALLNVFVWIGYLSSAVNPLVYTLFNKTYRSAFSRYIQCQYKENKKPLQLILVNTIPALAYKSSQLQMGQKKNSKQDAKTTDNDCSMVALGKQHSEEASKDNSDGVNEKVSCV

Row | Compound | Potency
1 | N=c1nc(N2CCCCC2)cc(N)n1O | inactive
2 | Cc1cncc(C)c1 | inactive
3 | Cc1c(I)c(=O)n(-c2ccccc2)n1C | inactive
4 | NCC1(Cc2noc(=O)[nH]2)CCCCC1 | inactive
5 | N#Cc1ccc(C2CCCc3cncn32)cc1 (configuration not stated) | inactive
6 | CCCC(C)CCC(C)=O (configuration not stated) | inactive
7 | O=S(=O)(O)c1cccc(S(=O)(=O)O)c1 | inactive
8 | NC(=O)C1CO1 (configuration not stated) | inactive
9 | CCc1ccc(C)nc1 | inactive
10 | CC(C)CC(O)CC(C)C | inactive
11 | Nc1cc(=O)[nH]c(N)n1 | inactive
12 | CC(=O)CC/C=C(\C)CC/C=C(\C)CC/C=C(\C)CCC=C(C)C | inactive
13 | O=C1CCN(c2ccccc2)N1 | inactive
14 | COc1cc(C=O)ccc1OC(=O)C(C)C | inactive
15 | Cc1ccc(S(=O)(=O)NC2CCCCC2)cc1 | inactive
16 | CCCCCCCC/C=C\CCCCCCCC(N)=O | inactive
17 | C[CH2][Ge]([Cl])([CH2]C)[CH2]C | inactive
18 | Cc1onc(-c2ccccc2)c1C(=O)Cl | inactive
19 | COc1cc(C)c(Cc2cnc(N)nc2N)cc1OC | inactive
20 | Cc1ccc2c(ccc3ccccc32)c1 | inactive
21 | NCC1CCCC(CN)C1 (configuration not stated) | inactive
22 | CC1CNCC(C)O1 (configuration not stated) | inactive
23 | CCCC[C@H]1CN(CC2CCOCC2)C(=O)OC12CCN(C1(C)CCN(C(=O)c3c(C)ncnc3C)CC1)CC2 | inactive
24 | CCN(Cc1cccc(S(=O)(=O)O)c1)c1ccccc1 | inactive

Row | Compound | Potency
25 | CC/C=C\CCOC(=O)C(C)C | inactive
26 | c1ccc(Nc2cccc3ccccc23)cc1 | inactive
27 | O=S(=O)(O)CO | inactive
28 | COc1ccc(Cl)cc1C | inactive
29 | CC1(C)[C@H]2CC[C@](C)(C2)[C@H]1O | inactive
30 | Nc1nnnn1-c1ccccc1 | inactive
31 | COC(=O)CCC(=O)O | inactive
32 | CCCCCCCCCCCCCCCC | inactive
33 | CCCCCCCCCCCCCCC(=O)NC(CO)CCCCCCCCCCCCCC (configuration not stated) | inactive
34 | O=C(O)c1cc(-c2ccccc2)nc2ccccc12 | inactive
35 | NC/C=C/C(=O)O | inactive
36 | O=C(O)CCCCCCCCCCCC(=O)O | inactive
37 | CCCCCCCOC(=O)c1ccccc1C(=O)OCCCCCCC | inactive
38 | CC(C)CCOCCC(C)C | inactive
39 | CCOc1cc(NC(C)=O)ccc1C(=O)OC | inactive
40 | CC[C@H](C)[C@H](N)C(=O)O | inactive
41 | CCCCC(CC)COC(=O)c1ccc(O)cc1 (configuration not stated) | inactive
42 | CCC(C)(C)C | inactive
43 | COC(c1ccccc1)(c1ccccc1)[C@H](Oc1nc(C)cc(C)n1)C(=O)O | inactive
44 | CCO[Si](OCC)(OCC)c1ccccc1 | inactive
45 | CC/C=C\CCOC(=O)CC | inactive
46 | CC(=O)SC[C@@H](C)C(=O)N1CCC[C@H]1C(=O)N[C@@H](Cc1ccccc1)C(=O)O | inactive
47 | CC(C)(C)NC(N)=O | inactive
48 | CCN(CC)CCN | inactive

Row | Compound | Potency
49 | C=CCc1cc(OC)c(O)c(C(=O)NCCO)c1 | inactive
50 | Cc1nc(C)c(C)nc1C | inactive
51 | CC1(C)O[C@H]2CC(=O)OC[C@]23[C@H]2CC[C@@]4(C)[C@H](c5ccoc5)OC(=O)[C@H]5O[C@]54[C@]2(C)C(=O)C[C@@H]13 | inactive
52 | C=C(C)C(=O)OCCNC(C)(C)C | inactive
53 | C/C=C/c1ccc(OC)c(OC)c1 | inactive
54 | ClC(c1ccccc1)(c1ccccc1)c1ccccc1 | inactive
55 | C/C=C/C(=O)C1=C(C)C=CCC1(C)C | inactive
56 | C=CCCC | inactive
57 | CCC(=O)c1ccc(O)cc1 | inactive
58 | CC[C@@H]1C[C@H](N(Cc2cc(C(F)(F)F)cc(C(F)(F)F)c2)C(C)=O)c2cc(C(F)(F)F)ccc2N1C(=O)OC(C)C | inactive
59 | CC(CCO)CCc1ccccc1 (configuration not stated) | inactive
60 | C[C@@H]1O[C@@H](OC[C@H]2O[C@@H](Oc3c(-c4ccc(O)c(O)c4)oc4cc(O)cc(O)c4c3=O)[C@H](O)[C@@H](O)[C@@H]2O)[C@H](O)[C@H](O)[C@H]1O | inactive
61 | C#CC(C)(O)CC(C)C (configuration not stated) | inactive
62 | CCCCCCN | inactive
63 | CC(=O)OCCc1ccccc1 | inactive
64 | Oc1cc(O)c2c(c1)O[C@H](c1ccc(O)c(O)c1)[C@H](O)C2 | inactive
65 | O=S(=O)(O)c1ccccc1O | inactive
66 | CC(=O)C1(C)CC2=C(CCCC2(C)C)CC1C (configuration not stated) | inactive
67 | C=CCOC(=O)CCCCCC | inactive
68 | CC1=CC(C)C(C=O)CC1 (configuration not stated) | inactive
69 | CCc1c(C(=O)O)c(=O)cnn1-c1ccc(Cl)cc1 | inactive
70 | SCCSCCS | inactive
71 | C1CCCNCCC1 | inactive
72 | CCOC(=O)O[C@]1(C(=O)OCCl)CC[C@H]2[C@@H]3CCC4=CC(=O)C=C[C@]4(C)[C@H]3[C@@H](O)C[C@@]21C | inactive
